How the values were obtained:
Assay in all cases: DAPPL (digital affinity profiling via proximity ligation, sequencing); 10 mM Tris-HCl pH 7.5, 50 mM NaCl, 1 mM DTT, 4% glycerol, room temperature, 30 min; GST-TFs on glutathione beads, 16-mer random dsDNA library, 0.1% formaldehyde crosslink after washing; high values mean tight binding
Conditions in all cases: protein: recombinant; tags: N-terminal GST; dsDNA, one strand shown
FLI1 = target: T1, FLI1 (Homo sapiens, UniProt Q01543 1-452)
T1 sequence: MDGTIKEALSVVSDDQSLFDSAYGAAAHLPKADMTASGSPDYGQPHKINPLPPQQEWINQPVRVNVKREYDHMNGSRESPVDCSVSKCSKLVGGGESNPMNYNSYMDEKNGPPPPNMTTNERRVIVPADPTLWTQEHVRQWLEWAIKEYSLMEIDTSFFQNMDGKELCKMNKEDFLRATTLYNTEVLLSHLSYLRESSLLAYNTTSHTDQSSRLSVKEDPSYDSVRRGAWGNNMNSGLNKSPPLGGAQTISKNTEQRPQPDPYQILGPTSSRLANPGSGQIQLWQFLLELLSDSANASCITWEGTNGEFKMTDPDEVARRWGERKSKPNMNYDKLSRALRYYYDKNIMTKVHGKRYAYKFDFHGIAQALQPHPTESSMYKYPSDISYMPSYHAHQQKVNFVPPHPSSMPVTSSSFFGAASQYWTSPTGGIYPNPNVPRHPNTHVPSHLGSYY
Outline: (§1)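 Binding signal is each hexamer's read frequency for a factor divided by its frequency in the tag-only sample. The factors were GST-fused human transcription factors from yeast, captured on glutathione beads, DNA-barcoded and pooled with that sample. Pools were incubated with 200 nmole of a random double-stranded 16-mer DNA library in Tris/NaCl/DTT/glycerol buffer at room temperature for 30 min, then washed, crosslinked with 0.1% formaldehyde, proximity-ligated with BsaI/T4 ligase (1 h, 37 °C), PCR-amplified and sequenced on an Illumina NextSeq500.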

ELK1 = target: T2, ELK1 (Homo sapiens, UniProt P19419 1-428)
T2 sequence: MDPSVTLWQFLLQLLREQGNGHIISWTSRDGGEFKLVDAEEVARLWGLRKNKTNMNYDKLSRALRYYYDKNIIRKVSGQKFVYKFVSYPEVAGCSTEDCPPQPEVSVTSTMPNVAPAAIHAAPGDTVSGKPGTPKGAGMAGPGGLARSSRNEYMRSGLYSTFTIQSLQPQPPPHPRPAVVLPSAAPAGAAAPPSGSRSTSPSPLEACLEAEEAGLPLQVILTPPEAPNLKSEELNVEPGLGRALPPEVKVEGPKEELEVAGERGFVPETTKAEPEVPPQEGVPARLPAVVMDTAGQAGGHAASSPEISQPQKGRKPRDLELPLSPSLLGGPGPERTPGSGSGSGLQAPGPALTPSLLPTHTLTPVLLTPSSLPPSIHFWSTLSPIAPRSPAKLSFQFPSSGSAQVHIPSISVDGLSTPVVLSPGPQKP
Outline: as §1

GABPA = target: T3, GABPA (Homo sapiens, UniProt Q06546 1-454)
T3 sequence: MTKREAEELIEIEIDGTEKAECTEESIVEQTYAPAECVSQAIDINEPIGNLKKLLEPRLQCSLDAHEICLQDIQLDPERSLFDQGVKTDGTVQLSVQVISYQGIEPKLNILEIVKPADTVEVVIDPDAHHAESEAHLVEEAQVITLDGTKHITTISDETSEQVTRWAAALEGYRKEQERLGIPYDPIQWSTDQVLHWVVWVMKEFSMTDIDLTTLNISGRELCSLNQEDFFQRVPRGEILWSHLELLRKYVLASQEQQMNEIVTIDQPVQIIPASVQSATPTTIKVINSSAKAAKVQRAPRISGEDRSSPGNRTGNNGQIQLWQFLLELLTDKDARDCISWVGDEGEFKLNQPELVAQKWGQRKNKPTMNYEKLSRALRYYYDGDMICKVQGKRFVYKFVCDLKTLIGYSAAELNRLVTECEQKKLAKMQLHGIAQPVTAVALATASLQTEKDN
Outline: as §1

ERG = target: T4, ERG (Homo sapiens, UniProt P11308 1-479)
T4 sequence: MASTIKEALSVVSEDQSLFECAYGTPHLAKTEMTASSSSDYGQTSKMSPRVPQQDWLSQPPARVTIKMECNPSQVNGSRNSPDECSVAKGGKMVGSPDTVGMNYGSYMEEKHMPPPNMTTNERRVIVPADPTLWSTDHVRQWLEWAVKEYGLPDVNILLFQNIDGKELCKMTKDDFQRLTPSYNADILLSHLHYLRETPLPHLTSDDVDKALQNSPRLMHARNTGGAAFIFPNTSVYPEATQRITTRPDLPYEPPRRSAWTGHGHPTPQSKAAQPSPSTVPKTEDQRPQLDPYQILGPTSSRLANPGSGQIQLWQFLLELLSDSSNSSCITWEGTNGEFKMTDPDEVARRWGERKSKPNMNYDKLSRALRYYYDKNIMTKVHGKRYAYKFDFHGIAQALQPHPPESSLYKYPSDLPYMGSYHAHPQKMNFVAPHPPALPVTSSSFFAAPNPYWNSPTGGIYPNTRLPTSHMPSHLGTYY
Outline: as §1

ELF1 = ELF1 (Homo sapiens, UniProt P32519 1-619)
Outline: as §1

EHF = target: T5, EHF (Homo sapiens, UniProt Q9NZC4 1-300)
T5 sequence: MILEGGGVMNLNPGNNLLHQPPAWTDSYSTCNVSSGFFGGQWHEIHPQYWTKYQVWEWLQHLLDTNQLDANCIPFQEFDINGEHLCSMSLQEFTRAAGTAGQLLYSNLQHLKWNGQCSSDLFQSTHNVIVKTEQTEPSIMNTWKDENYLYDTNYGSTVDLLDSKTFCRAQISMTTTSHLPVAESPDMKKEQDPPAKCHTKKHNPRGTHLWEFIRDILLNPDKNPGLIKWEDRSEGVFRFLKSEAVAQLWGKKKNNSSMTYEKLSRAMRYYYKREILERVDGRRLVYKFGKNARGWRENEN
Outline: as §1

SPI1 = SPI1 (Homo sapiens, UniProt P17947 1-270)
Outline: as §1

SPIB = SPIB (Homo sapiens, UniProt Q01892 1-262)
Outline: as §1

ELK3 = target: T6, ELK3 (Homo sapiens, UniProt P41970 1-407)
T6 sequence: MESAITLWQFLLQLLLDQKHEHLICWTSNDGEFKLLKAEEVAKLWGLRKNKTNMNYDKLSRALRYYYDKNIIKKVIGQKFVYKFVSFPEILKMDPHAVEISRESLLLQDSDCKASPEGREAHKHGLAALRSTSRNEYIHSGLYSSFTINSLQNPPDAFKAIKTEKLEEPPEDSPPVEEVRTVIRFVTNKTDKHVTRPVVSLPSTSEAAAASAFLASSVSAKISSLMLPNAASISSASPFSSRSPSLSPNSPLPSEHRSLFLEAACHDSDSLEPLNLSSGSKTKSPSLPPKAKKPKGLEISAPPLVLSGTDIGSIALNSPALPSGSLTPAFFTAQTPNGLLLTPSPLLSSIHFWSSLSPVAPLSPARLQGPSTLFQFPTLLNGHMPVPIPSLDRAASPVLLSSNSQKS
Outline: as §1

SPIB, sequence (Q01892 whole entry): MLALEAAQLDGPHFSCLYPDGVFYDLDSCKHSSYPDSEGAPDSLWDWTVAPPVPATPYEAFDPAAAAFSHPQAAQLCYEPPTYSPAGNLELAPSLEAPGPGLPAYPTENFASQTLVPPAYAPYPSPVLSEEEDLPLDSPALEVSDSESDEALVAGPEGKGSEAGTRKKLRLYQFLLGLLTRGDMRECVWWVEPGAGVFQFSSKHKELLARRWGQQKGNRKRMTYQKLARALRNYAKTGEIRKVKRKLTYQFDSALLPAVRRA
ELF1, sequence (P32519 whole entry): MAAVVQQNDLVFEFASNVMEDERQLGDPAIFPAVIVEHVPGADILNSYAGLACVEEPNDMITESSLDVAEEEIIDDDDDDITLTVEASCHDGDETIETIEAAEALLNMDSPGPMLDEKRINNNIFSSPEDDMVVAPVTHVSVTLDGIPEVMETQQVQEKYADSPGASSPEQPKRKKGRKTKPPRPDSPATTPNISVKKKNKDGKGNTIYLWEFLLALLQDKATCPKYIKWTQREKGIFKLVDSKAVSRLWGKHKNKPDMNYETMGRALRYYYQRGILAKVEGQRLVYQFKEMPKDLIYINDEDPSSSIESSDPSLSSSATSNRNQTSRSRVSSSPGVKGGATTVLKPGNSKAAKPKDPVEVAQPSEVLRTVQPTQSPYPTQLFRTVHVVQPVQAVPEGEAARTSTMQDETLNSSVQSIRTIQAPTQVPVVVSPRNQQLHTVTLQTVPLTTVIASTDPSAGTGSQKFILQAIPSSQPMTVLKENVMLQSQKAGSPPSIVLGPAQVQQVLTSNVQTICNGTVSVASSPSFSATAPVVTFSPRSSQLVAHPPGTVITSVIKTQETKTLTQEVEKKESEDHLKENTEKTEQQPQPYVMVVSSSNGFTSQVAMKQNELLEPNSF

Sequence	binding signal (FLI1)	binding signal (ELK1)	binding signal (GABPA)	binding signal (ERG)	binding signal (ELF1)	binding signal (EHF)	binding signal (SPI1)	binding signal (SPIB)	binding signal (ELK3)
GTTGCA	1.25 fold enrichment (6-mer frequency, TF over GST control)	1.15 fold enrichment (6-mer frequency, TF over GST control)	1.16 fold enrichment (6-mer frequency, TF over GST control)	1.01 fold enrichment (6-mer frequency, TF over GST control)	1.14 fold enrichment (6-mer frequency, TF over GST control)	1.2 fold enrichment (6-mer frequency, TF over GST control)	1.15 fold enrichment (6-mer frequency, TF over GST control)	1.1 fold enrichment (6-mer frequency, TF over GST control)	1.25 fold enrichment (6-mer frequency, TF over GST control)
CTGATG	1.75 fold enrichment (6-mer frequency, TF over GST control)	1.65 fold enrichment (6-mer frequency, TF over GST control)	1.7 fold enrichment (6-mer frequency, TF over GST control)	1.43 fold enrichment (6-mer frequency, TF over GST control)	1.6 fold enrichment (6-mer frequency, TF over GST control)	1.59 fold enrichment (6-mer frequency, TF over GST control)	1.63 fold enrichment (6-mer frequency, TF over GST control)	1.7 fold enrichment (6-mer frequency, TF over GST control)	1.5 fold enrichment (6-mer frequency, TF over GST control)
CCCGGA	2.74 fold enrichment (6-mer frequency, TF over GST control)	2.61 fold enrichment (6-mer frequency, TF over GST control)	2.61 fold enrichment (6-mer frequency, TF over GST control)	2.99 fold enrichment (6-mer frequency, TF over GST control)	2.87 fold enrichment (6-mer frequency, TF over GST control)	2.95 fold enrichment (6-mer frequency, TF over GST control)	2.47 fold enrichment (6-mer frequency, TF over GST control)	3.06 fold enrichment (6-mer frequency, TF over GST control)	2.85 fold enrichment (6-mer frequency, TF over GST control)
TTGTTG	1.03 fold enrichment (6-mer frequency, TF over GST control)	1.12 fold enrichment (6-mer frequency, TF over GST control)	1.07 fold enrichment (6-mer frequency, TF over GST control)	1.1 fold enrichment (6-mer frequency, TF over GST control)	1.14 fold enrichment (6-mer frequency, TF over GST control)	1.12 fold enrichment (6-mer frequency, TF over GST control)	1.15 fold enrichment (6-mer frequency, TF over GST control)	1.05 fold enrichment (6-mer frequency, TF over GST control)	1.12 fold enrichment (6-mer frequency, TF over GST control)
CCATAC	1.23 fold enrichment (6-mer frequency, TF over GST control)	1.07 fold enrichment (6-mer frequency, TF over GST control)	1.16 fold enrichment (6-mer frequency, TF over GST control)	1.08 fold enrichment (6-mer frequency, TF over GST control)	1.18 fold enrichment (6-mer frequency, TF over GST control)	1.19 fold enrichment (6-mer frequency, TF over GST control)	1.18 fold enrichment (6-mer frequency, TF over GST control)	1.15 fold enrichment (6-mer frequency, TF over GST control)	1.2 fold enrichment (6-mer frequency, TF over GST control)
GAAATT	1.23 fold enrichment (6-mer frequency, TF over GST control)	1.15 fold enrichment (6-mer frequency, TF over GST control)	1.29 fold enrichment (6-mer frequency, TF over GST control)	1.32 fold enrichment (6-mer frequency, TF over GST control)	1.23 fold enrichment (6-mer frequency, TF over GST control)	1.36 fold enrichment (6-mer frequency, TF over GST control)	1.23 fold enrichment (6-mer frequency, TF over GST control)	1.3 fold enrichment (6-mer frequency, TF over GST control)	1.28 fold enrichment (6-mer frequency, TF over GST control)
ACTGAA	1.07 fold enrichment (6-mer frequency, TF over GST control)	1.27 fold enrichment (6-mer frequency, TF over GST control)	1.24 fold enrichment (6-mer frequency, TF over GST control)	1.11 fold enrichment (6-mer frequency, TF over GST control)	1.2 fold enrichment (6-mer frequency, TF over GST control)	1.1 fold enrichment (6-mer frequency, TF over GST control)	1.23 fold enrichment (6-mer frequency, TF over GST control)	1.07 fold enrichment (6-mer frequency, TF over GST control)	1.09 fold enrichment (6-mer frequency, TF over GST control)

— publication PMC7862700, “An all-to-all approach to the identification of sequence-specific readers for epigenetic DNA modifications on cytosine”
